These results are taken from PubChem BioAssay AID540345 (The Scripps Research Institute Molecular Screening Center, 2011).

Values without a mark were called inactive. The rule behind the calls is not given here.

The subject of the test is Imidazoline I2. Briefly: off-target binding and CYP inhibition panel, profiling panel, selectivity assay for GPR7 antagonist project, biochemical, Ricerca HitProfilingScreen, CYP450, set 2 (AID 540345). To be noted: Ricerca radioligand binding/CYP panel, central, at 10 µM, stronger effect = higher value.

In the case of `COc1ccc(Oc2c(Cl)cnn(C3c4ccccc4-c4ccccc43)c2=O)cc1`, the inhibition is 12%.

What is called inhibition is how much of the control response was suppressed.
